What all share (assay): protein binding microarray; high values mean tight binding
Settings in all cases: dsDNA, one strand shown

For experiment [1], the target named is RELARELA (p65 homodimer) (Homo sapiens, UniProt Q04206 1-307).
The target of experiment [2] is p50p50 homodimer (Homo sapiens, UniProt P19838 7-356).
For experiment [3], the target named is T1, p52p52 homodimer (Homo sapiens, UniProt Q00653 4-332).
T1 sequence: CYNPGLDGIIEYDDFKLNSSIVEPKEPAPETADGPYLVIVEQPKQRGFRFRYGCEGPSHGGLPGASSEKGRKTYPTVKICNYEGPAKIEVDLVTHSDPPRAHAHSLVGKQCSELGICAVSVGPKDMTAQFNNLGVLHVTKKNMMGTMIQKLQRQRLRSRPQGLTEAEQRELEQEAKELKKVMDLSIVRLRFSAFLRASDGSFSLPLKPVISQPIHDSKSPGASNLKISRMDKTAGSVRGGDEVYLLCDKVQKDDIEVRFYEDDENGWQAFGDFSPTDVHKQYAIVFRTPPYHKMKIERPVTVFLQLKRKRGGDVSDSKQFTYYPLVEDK

Experiment [4] has as its target RELA (p65) subunit of heterodimer;p50 subunit (Homo sapiens;Homo sapiens, UniProt Q04206;P19838 1-307;7-356).
The target in experiment [5] is RELA (p65) subunit of heterodimer;p52 subunit (Homo sapiens;Homo sapiens, UniProt Q04206;Q00653 1-307;4-332).
For experiment [6], the target named is RELB subunit;p50 subunit (Homo sapiens;Homo sapiens, UniProt Q01201;P19838 120-401;7-356).
Experiment [7] deals with T2, RELB subunit;p52 subunit (Homo sapiens;Homo sapiens, UniProt Q01201;Q00653 120-401;4-332).
T2 sequence 1: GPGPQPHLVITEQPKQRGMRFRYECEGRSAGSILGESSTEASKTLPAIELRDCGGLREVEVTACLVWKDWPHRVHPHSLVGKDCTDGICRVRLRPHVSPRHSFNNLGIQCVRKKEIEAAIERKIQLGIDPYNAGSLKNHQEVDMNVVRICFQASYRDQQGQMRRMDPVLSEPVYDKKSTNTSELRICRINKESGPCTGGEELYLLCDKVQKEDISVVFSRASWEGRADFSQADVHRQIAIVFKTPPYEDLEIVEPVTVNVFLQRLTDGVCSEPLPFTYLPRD
T2 sequence 2: T1 sequence

For experiment [8], the target named is C-Rel subunit;p50 subunit (Homo sapiens;Homo sapiens, UniProt Q04864;P19838 1-285;7-356).
For experiment [9], the target named is T3, C-Rel subunit;p52 subunit (Homo sapiens;Homo sapiens, UniProt Q04864;Q00653 1-285;4-332).
T3 sequence 1: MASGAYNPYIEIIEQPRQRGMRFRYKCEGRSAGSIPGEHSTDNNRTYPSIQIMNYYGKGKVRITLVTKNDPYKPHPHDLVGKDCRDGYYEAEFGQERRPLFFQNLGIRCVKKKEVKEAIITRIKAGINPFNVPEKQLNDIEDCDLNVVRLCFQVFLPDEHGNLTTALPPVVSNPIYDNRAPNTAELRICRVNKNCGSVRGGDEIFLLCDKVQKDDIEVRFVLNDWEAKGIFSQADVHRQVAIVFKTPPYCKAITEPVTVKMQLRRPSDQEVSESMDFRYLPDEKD
T3 sequence 2: T1 sequence

p50p50 homodimer, sequence (P19838 7-356): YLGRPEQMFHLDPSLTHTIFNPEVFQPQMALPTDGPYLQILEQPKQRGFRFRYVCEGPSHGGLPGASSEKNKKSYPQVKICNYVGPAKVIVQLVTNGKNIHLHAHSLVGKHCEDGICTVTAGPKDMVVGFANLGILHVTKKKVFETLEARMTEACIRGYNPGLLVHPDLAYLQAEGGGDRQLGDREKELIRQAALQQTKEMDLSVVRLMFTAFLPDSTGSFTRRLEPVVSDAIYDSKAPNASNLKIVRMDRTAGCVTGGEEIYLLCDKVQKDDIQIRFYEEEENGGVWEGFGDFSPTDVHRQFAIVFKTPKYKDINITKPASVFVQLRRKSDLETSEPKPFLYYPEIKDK
RELA (p65) subunit of heterodimer;p50 subunit, sequence (Q04206 1-307, chain 1 of 2): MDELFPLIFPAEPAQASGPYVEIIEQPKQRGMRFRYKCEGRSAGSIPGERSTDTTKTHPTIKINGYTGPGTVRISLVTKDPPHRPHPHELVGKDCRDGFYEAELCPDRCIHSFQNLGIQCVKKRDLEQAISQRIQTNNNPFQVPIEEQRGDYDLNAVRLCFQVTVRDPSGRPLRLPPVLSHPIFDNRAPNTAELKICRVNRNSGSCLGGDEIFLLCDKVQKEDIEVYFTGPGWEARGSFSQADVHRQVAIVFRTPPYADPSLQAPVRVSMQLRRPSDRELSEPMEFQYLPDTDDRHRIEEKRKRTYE
RELA (p65) subunit of heterodimer;p50 subunit, sequence (P19838 7-356, chain 2 of 2): as the sequence (P19838 7-356) above
RELARELA (p65 homodimer), sequence (Q04206 1-307): as the sequence (Q04206 1-307, chain 1 of 2) above

With AGATGTTTCCC, the binding signal in [1] turned out to be 1.63 z-score; in experiment [2], 0.332 z-score; in experiment [3], 0.359 z-score; in experiment [4], 0.89 z-score; in [5], 0.674 z-score; in experiment [6], 0.348 z-score. The figures for the binding signal in experiment [7], in [8] and in experiment [9] were 0.51 z-score, 1.05 z-score and 0.783 z-score, respectively.
On to CAAGTTCCCCT, for which the binding signal worked out at 0.677 z-score in experiment [1]; 1.46 z-score in experiment [2]; 2.18 z-score in [3]; 1.97 z-score in [4]; 1.77 z-score in experiment [5]; 2.27 z-score in experiment [6]. The binding signal turned out to be 2.14 z-score in [7], 1.56 z-score in [8] and 1.84 z-score in experiment [9].
For the sequence AGGAGAACCCT, the binding signal in experiment [1] is -0.567 z-score; in [2] it was -0.719 z-score; in experiment [3] it was -0.426 z-score; in experiment [4], -0.838 z-score; in experiment [5], -0.729 z-score; in experiment [6], -0.652 z-score. For the same sequence, the binding signal is -0.634 z-score in experiment [7], -0.871 z-score in experiment [8] and -0.624 z-score in experiment [9].
Take AAGTAAGTCCC: the binding signal in experiment [1] came to 0.51 z-score; in experiment [2], 1.02 z-score; in [3] it was 0.587 z-score; in experiment [4], 0.837 z-score; in experiment [5], 0.459 z-score; in [6], 1.1 z-score. In addition, the results for the binding signal in experiment [7], in [8] and in experiment [9] were 0.647 z-score, 0.768 z-score and 0.419 z-score, respectively.
Regarding CGGGTTATCCC, the binding signal turned out to be 1.55 z-score in [1]; 0.247 z-score in experiment [2]; 1.5 z-score in experiment [3]; 0.634 z-score in [4]; 0.988 z-score in experiment [5]; 0.155 z-score in [6]. Besides, the binding signal was determined as 0.698 z-score in experiment [7], 0.306 z-score in [8] and 0.791 z-score in experiment [9].
For the sequence GGATGTCCCCC, the binding signal came to 0.799 z-score in experiment [1]; 1.11 z-score in experiment [2]; 1.17 z-score in experiment [3]; 1.69 z-score in experiment [4]; 1.37 z-score in [5]; 1.27 z-score in experiment [6]. In addition, the binding signal in [7] stood at 1.47 z-score; in experiment [8] it was 1.1 z-score; in [9] it was 1.45 z-score.
Turning to AAGATGGCCCT, the binding signal is -0.837 z-score in experiment [1]; -0.78 z-score in experiment [2]; -0.556 z-score in experiment [3]; -0.621 z-score in experiment [4]; -0.715 z-score in experiment [5]; -0.275 z-score in experiment [6]. Besides, the binding signal was -0.142 z-score in experiment [7], -0.828 z-score in experiment [8] and -0.686 z-score in [9].
Consider AGATAGATCCT, for which the binding signal was -0.82 z-score in [1]; -1.87 z-score in experiment [2]; -0.716 z-score in experiment [3]; -1.06 z-score in experiment [4]; -1.23 z-score in experiment [5]; -1.03 z-score in [6]. Further, the binding signal in experiment [7] was -0.915 z-score; in experiment [8], -1.64 z-score; in [9] it was -0.98 z-score.
For the sequence GAGTATATCCT, the binding signal in experiment [1] was -0.264 z-score; in experiment [2], -1.06 z-score; in experiment [3], -0.578 z-score; in experiment [4], -0.876 z-score; in experiment [5], -0.768 z-score; in experiment [6] it was -1 z-score. Moreover, the binding signal in experiment [7] is -0.866 z-score; in experiment [8], -1.36 z-score; in experiment [9], -0.891 z-score.
As to AGGGTGCCCCT, the binding signal is -0.552 z-score in experiment [1]; 0.473 z-score in [2]; 0.342 z-score in experiment [3]; 0.511 z-score in experiment [4]; 0.658 z-score in [5]; 0.571 z-score in experiment [6]. The results for the binding signal in experiment [7], in [8] and in experiment [9] were 1.16 z-score, 0.426 z-score and 0.644 z-score, respectively.
AGAGAGATCCC: the binding signal in experiment [1] is -0.281 z-score; in experiment [2] it was -0.511 z-score; in experiment [3], -0.367 z-score; in experiment [4], -0.448 z-score; in [5], -0.506 z-score; in [6], -0.355 z-score. The binding signal is -0.569 z-score in experiment [7], -0.565 z-score in experiment [8] and -0.502 z-score in experiment [9].
As for AAAGGACTCCT, the binding signal was -0.688 z-score in experiment [1]; -1.11 z-score in [2]; -0.681 z-score in [3]; -0.94 z-score in experiment [4]; -0.976 z-score in experiment [5]; -1.07 z-score in experiment [6]. Also, the binding signal in experiment [7] is -0.964 z-score; in experiment [8] it was -1.03 z-score; in [9] it was -0.758 z-score.
With CAATTGCTCCC, the binding signal in experiment [1] was -0.396 z-score; in experiment [2], -0.852 z-score; in [3], -0.46 z-score; in [4] it was -0.685 z-score; in [5] it was -0.589 z-score; in experiment [6], -0.487 z-score. The binding signal in experiment [7] was -0.531 z-score; in experiment [8], -0.849 z-score; in experiment [9] it was -0.604 z-score.
AAGATCGTCCC: the binding signal in experiment [1] was 0.328 z-score; in experiment [2], 0.168 z-score; in experiment [3], 0.307 z-score; in experiment [4] it was -0.197 z-score; in experiment [5], -0.135 z-score; in experiment [6], 0.309 z-score. Also, the binding signal in experiment [7] was 0.078 z-score; in experiment [8] it was 0.266 z-score; in experiment [9], -0.166 z-score.
